From PubChem BioAssay
For some assays here: Measured potencies and affinities stand elsewhere. Calls of active or inactive are those of the source.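 How the source made its calls, unless noted: active means fluorescence ratio normalized to control raised more than 50% in primary screen plus both repeat runs; inactive means the rest.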

Assays:
[1] = system: TRPC4 beta (transient receptor potential cation channel C4), mouse; assay: activators of mouse TRPC4 channel, confirmation, cell-based, Fluo4 calcium, HEK293 TRPC4beta/mu-opioid, duplicates, 10 µM (AID 2426); conditions: Fluo4 calcium fluorescence, at 10 µM; hits give high values
[2] = system: transient receptor potential cation channel C4 beta (TRPC4), mouse; assay: activators of mouse TRPC4 channel, confirmation, cell-based, second round, Fluo4, HEK293 TRPC4beta/mu-opioid, 1 µM (AID 2461;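 active means primary screen active and over 50% activation in each of two duplicate runs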); conditions: Fluo4 calcium fluorescence, at 1 µM; hits give high values
[3] = system: TRPC4 (transient receptor potential cation channel C4 beta), mouse; assay: positive allosteric modulators of mouse TRPC4, confirmation, cell-based, second round, Fluo-4, HEK293 TRPC4beta/mu-opioid, 1 µM (AID 2554;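 active means primary screen hit whose fluorescence ratio, in both repeats, exceeds the weak agonist control mean by 3 SD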); conditions: DAMGO EC20, Fluo-4 calcium flux, at 1 µM; hits give high values
[4] = system: TRPC4 beta (transient receptor potential cation channel C4), mouse; assay: positive allosteric modulators of mouse TRPC4, confirmation, cell-based, Fluo-4, HEK293 TRPC4beta/mu-opioid (AID 2555;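 active means primary screen hit whose calcium fluorescence ratio, in both repeats, exceeds the weak agonist control mean by 3 SD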); conditions: DAMGO EC20, Fluo-4 calcium flux, at 10 µM; hits give high values
[5] = target: Short transient receptor potential channel 4 (Mus musculus) (UniProt Q9QUQ5); assay: inhibitors of mouse TRPC4 channel, confirmation, cell-based, Fluo4, HEK293 TRPC4beta/mu-opioid (AID 2636;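 active means calcium signal cut by more than 3 SD below the full-agonist control yet still positive, in both repeats and the earlier primary screen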); conditions: DAMGO, Fluo4 calcium flux, at 10 µM; hits give high values
[6] = target: Short transient receptor potential channel 4 (Mus musculus) (UniProt Q9QUQ5); assay: inhibitors of mouse TRPC4 channel, confirmation, cell-based, second round, Fluo4, HEK293 TRPC4beta/mu-opioid, 1 µM (AID 2637;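 active means calcium signal ratio cut to more than 3 SD under the fully stimulated control mean yet still positive, in both repeats and the primary screen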;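 on inhibition: percent of integrated ratio relative to wells lacking test compound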); conditions: Fluo4 calcium flux, DAMGO, at 1 µM; hits give high values
[7] = target: Short transient receptor potential channel 4 (Mus musculus) (UniProt Q9QUQ5); assay: mouse TRPC4 channel activators, dose response, cell-based, HEK293 TRPC4/mu-opioid, Fluo-4 calcium (AID 434937;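 active means primary screen activator hit with a dose response curve and TRPC4 channel activation at any tested dose; inactive means no activation, no dose response, or not a primary hit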)
[8] = target: Short transient receptor potential channel 4 (Mus musculus) (UniProt Q9QUQ5); assay: TRPC4 positive allosteric modulators, dose response, cell-based, HEK293 TRPC4/mu-opioid, Fluo-4 calcium, EC20 DAMGO (AID 434941;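 active means earlier screen potentiator hit that boosts the TRPC4 ion channel at some dose, with a dose response; inactive means no potentiation, no dose response, or not a prior hit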;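 further: calcium entry triggered by an EC20 dose of DAMGO at the co-expressed mu-opioid receptor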)
[9] = target: Short transient receptor potential channel 6 (Mus musculus) (UniProt Q61143); assay: inhibition of mouse TRPC6 channel, confirmation, selectivity assay for TRPC4 inhibitor project, cell-based, HEK293, membrane potential dye, duplicate (AID 434948;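 active means active in primary screen and both duplicates, each dropping signal beyond three positive-control SD with fluorescence still positive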); conditions: HEK293 TRPC6, membrane potential dye fluorescence, at 10 µM, stimulated with maximal-effect acetylcholine; hits give high values
[10] = target: Short transient receptor potential channel 6 (Mus musculus) (UniProt Q61143); assay: activation of mouse TRPC6 channel, confirmation, selectivity assay for TRPC4 activator project, cell-based, HEK293, membrane potential dye, duplicate (AID 434950;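 active means membrane potential signal rise above negative control mean plus 3 SD in both duplicates, also active in the earlier TRPC4 screen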); conditions: HEK293 TRPC6, membrane potential fluorescence, at 10 µM; hits give high values
[11] = target: Short transient receptor potential channel 6 (Mus musculus) (UniProt Q61143); assay: TRPC6 potentiation by TRPC4 potentiator hits, confirmation, selectivity assay for TRPC4 potentiator project, HEK293 cells, membrane potential dye, duplicate (AID 434952;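 active means compound raising the membrane signal above positive-control mean plus 3 SD in both repeats, and a primary screen hit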); conditions: HEK293 TRPC6, membrane potential dye fluorescence, at 10 µM, maximal acetylcholine added after compound; hits give high values
[12] = target: Short transient receptor potential channel 4 (Mus musculus) (UniProt Q9QUQ5); assay: calcium flux activators in TRPC4/5HT1a cells, counter-screen for TRPC4 activator project, cell-based, second counter screen, HEK293 TRPC4/5HT1a, Fluo-4 (AID 434977;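 active means calcium signal rise above buffer-control mean plus 5 SD in both duplicates, and also a hit in the primary screen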;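 on activation: plate controls were assay buffer for no effect and maximal serotonin response for full effect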); conditions: Fluo-4 calcium flux, at 10 µM; hits give high values
[13] = calcium flux inhibitors in TRPC4/5HT1a cells, confirmation, counter-screen for TRPC4 inhibitor project, cell-based, second counter screen, HEK293 TRPC4/5HT1a, Fluo-4 (AID 434978;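 active means primary screen active whose calcium signal fell more than 3 SD beyond the full-serotonin control mean in both duplicate plates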;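 on outcome: serotonin given first at submaximal then at maximal dose after compound preincubation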); conditions: Fluo-4 calcium flux, at 10 µM, serotonin added to trigger calcium flux; hits give high values
[14] = system: TRPC4 (mouse), co-expressed with 5HT1a in HEK293; assay: calcium flux potentiators in TRPC4/5HT1a cells, confirmation, counter-screen for TRPC4 potentiator project, cell-based, second counter screen, HEK293 TRPC4/5HT1a, Fluo-4 (AID 434979;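 active means signal rise over 3 SD above mean of control wells given weak agonist, in both repeats and first screen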); conditions: Fluo-4 calcium flux, at 10 µM, serotonin added at its EC20 dose; hits give high values
[15] = calcium flux activation in mu-opioid HEK293 cells, confirmation, counter-screen for TRPC4 activator project, cell-based, HEK293 mu-opioid receptor line (AID 449723;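 active means hit in primary screen, with calcium signal over 5 SD above buffer well mean in both duplicates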;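 further: counter screen cells carry the mu-opioid receptor alone and lack TRPC4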); conditions: Fluo-4 calcium fluorescence, at 10 µM; hits give high values
[16] = calcium flux enhancement in mu-opioid HEK293 cells, confirmation, counter-screen for TRPC4 allosteric potentiator project, cell-based, HEK293 mu-opioid receptor line (AID 449724;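 active means calcium signal rise more than 3 SD above the low-dose agonist control mean, in both duplicate plates and the primary screen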); conditions: Fluo-4 calcium flux, at 10 µM, compound added before EC20 DAMGO stimulus; hits give high values
[17] = thallium flux activation in parental CHO cells, counter-screen for KCNQ1 potentiator project (AID 493006;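 active means duplicate-averaged activation above buffer control mean plus 5 SD of those controls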;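 on activation: fluorescence ratio of max minus min over baseline after K+ and Tl+ depolarization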); conditions: parental CHO-K1 cells, FluxOR thallium flux, at 10 µM; hits give high values
[18] = target: Potassium voltage-gated channel subfamily KQT member 1 (Homo sapiens) (UniProt P51787); assay: KCNQ1 potassium channel potentiators, confirmation, FluxOR thallium flux, CHO cells, duplicates (AID 493007;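 active means potentiation averaged over duplicate wells exceeding buffer-only control mean by more than 3 SD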;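 on outcome: cells depolarized by a potassium plus thallium sulfate stimulus after compound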;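 on potentiation: 0% = buffer-only wells and 100% = R-L3 activator control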); conditions: KCNQ1 cell line, FluxOR thallium flux fluorescence, at 10 µM; hits give high values, % of reference activator effect, buffer zero
[19] = target: Potassium voltage-gated channel subfamily KQT member 2 (Rattus norvegicus) (UniProt O88943); assay: rat KCNQ2 channel potentiation, selectivity assay for KCNQ1 potentiator project, KCNQ2-CHO-K1 cells (AID 493009;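 active means mean duplicate potentiation above the buffer control mean plus 5 SD of buffer wells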;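 further: assay conditions were tuned for KCNQ1 rather than KCNQ2 modulators; signal is max minus min fluorescence divided by baseline after thallium stimulus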); conditions: FluxOR thallium flux fluorescence, at 10 µM; hits give high values, scaled: buffer 0, activator control 100
[20] = target: Potassium voltage-gated channel subfamily KQT member 1 (Homo sapiens) (UniProt P51787); assay: KCNQ1 channel current potentiators, confirmation, orthogonal assay for KCNQ1 potentiator project, IonWorks patch clamp, KCNQ1-CHO cells (AID 493184;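 active means current rise at least 3 SD above the untreated control mean in each of two repeat wells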); conditions: automated patch clamp current, at 10 µM; hits give high values

Potassium voltage-gated channel subfamily KQT member 1 (Homo sapiens), sequence (P51787 whole entry, looked up): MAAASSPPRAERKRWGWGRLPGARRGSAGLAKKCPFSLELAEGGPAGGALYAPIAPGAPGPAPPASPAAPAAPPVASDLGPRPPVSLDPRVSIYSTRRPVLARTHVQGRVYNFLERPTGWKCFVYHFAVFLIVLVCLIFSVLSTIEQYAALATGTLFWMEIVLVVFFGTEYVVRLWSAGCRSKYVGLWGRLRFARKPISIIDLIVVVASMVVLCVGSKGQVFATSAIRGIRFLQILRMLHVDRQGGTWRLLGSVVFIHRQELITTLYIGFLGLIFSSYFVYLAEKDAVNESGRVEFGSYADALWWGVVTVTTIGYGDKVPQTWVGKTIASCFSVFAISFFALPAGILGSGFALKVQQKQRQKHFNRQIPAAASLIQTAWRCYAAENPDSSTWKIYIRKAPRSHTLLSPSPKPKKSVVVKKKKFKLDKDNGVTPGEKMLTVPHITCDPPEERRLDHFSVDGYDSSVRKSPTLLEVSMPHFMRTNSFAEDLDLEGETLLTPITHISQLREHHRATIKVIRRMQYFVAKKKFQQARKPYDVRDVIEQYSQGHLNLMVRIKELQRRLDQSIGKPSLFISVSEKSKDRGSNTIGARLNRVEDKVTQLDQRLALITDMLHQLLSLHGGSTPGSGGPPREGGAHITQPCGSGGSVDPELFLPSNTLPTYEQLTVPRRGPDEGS
Potassium voltage-gated channel subfamily KQT member 2 (Rattus norvegicus), sequence (O88943 whole entry, looked up): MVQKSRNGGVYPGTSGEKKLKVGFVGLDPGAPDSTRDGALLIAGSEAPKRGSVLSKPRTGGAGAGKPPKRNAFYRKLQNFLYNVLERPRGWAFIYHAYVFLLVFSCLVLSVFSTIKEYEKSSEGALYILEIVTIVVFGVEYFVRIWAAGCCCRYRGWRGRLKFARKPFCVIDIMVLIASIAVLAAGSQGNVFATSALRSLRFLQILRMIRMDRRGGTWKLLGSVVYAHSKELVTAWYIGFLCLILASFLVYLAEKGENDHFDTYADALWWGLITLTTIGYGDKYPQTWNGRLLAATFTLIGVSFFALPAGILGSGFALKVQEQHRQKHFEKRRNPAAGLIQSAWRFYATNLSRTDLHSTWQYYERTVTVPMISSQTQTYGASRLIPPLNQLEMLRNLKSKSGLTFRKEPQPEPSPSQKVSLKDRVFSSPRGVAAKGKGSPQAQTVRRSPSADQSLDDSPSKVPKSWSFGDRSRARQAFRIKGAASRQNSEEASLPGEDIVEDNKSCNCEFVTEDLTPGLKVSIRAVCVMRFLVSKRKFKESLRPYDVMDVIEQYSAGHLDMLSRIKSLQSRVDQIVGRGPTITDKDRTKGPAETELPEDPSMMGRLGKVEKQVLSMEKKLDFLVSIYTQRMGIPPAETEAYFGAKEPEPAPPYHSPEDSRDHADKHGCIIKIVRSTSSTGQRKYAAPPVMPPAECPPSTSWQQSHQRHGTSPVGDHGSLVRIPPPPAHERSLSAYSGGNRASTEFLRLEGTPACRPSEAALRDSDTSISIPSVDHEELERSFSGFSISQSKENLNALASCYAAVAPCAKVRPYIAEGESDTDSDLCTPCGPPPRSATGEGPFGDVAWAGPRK
Short transient receptor potential channel 6 (Mus musculus), sequence (Q61143 whole entry, looked up): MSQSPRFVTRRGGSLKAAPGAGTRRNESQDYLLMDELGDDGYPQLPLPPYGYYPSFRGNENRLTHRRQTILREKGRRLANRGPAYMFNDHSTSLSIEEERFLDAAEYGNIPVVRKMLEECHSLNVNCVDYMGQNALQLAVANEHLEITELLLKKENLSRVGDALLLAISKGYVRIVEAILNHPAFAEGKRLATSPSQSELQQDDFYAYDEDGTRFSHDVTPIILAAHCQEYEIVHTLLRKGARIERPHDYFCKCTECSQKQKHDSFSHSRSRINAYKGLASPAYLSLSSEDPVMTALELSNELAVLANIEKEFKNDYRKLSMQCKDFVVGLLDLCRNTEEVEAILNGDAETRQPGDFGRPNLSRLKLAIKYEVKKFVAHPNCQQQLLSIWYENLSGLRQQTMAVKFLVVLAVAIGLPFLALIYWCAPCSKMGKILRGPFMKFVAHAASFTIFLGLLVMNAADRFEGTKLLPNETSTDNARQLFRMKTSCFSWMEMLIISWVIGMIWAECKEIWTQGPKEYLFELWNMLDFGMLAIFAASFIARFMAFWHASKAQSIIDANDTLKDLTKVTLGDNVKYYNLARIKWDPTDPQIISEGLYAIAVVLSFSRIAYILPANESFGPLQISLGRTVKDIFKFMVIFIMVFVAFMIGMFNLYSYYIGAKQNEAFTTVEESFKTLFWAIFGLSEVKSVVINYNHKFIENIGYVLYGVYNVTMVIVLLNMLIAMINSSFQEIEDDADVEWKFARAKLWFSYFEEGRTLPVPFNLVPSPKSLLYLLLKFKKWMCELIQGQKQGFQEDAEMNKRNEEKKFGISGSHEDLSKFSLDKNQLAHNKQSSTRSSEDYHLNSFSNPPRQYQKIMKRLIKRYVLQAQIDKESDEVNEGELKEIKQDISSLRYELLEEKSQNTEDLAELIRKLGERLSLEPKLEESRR
Short transient receptor potential channel 4 (Mus musculus), sequence (Q9QUQ5 whole entry, looked up): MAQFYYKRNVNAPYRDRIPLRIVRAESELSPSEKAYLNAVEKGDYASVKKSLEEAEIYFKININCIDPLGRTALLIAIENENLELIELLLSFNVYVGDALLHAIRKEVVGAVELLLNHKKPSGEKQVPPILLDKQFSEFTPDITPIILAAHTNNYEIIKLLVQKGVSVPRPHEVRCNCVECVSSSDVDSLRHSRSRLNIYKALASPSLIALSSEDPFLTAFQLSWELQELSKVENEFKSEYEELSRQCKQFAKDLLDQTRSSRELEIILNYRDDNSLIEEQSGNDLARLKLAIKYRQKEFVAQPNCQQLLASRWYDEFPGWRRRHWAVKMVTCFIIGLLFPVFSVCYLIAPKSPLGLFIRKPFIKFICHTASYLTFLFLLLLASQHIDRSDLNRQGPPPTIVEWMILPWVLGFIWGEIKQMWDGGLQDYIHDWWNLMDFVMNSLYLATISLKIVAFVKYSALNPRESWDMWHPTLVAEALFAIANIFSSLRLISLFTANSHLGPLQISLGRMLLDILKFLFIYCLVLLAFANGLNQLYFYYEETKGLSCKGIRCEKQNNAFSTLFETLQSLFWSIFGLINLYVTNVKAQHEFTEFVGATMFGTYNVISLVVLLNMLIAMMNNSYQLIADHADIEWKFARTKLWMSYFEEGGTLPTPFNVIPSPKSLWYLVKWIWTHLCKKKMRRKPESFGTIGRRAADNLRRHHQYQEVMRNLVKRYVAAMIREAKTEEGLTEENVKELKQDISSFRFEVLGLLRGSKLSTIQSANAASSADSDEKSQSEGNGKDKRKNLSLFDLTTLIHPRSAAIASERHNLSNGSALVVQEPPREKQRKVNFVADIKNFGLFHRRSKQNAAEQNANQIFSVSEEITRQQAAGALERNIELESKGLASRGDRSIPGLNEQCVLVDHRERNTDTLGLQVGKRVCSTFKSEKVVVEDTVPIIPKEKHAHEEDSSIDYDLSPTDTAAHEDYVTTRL

Brc1ccccc1CN1CCN(Cc2c[nH]c3ccccc23)CC1
active: inhibition [5] 78% | inhibition [9] 55.5% | inhibition [13] 41.8%
inactive: outcome [1] | outcome [2] | outcome [3] | outcome [4] | outcome [6] | outcome [7] | outcome [8] | outcome [10] | outcome [11] | outcome [12] | outcome [14] | outcome [15] | outcome [16] | outcome [17] | outcome [18] | outcome [19] | outcome [20]

O=C(O)CCNc1nc(-c2ccccc2)c2cc(Br)ccc2n1
inactive: outcome [1] | outcome [2] | outcome [4] | outcome [5] | outcome [6] | outcome [7] | outcome [9] | outcome [10] | outcome [11] | outcome [12] | outcome [13] | outcome [15] | outcome [16]
active: potentiation [3] 11% | potentiation [14] 24.1%

Cc1ccc(OCC(=O)NNC(=S)NC(=O)c2ccc(Br)o2)c(C)c1
inactive: outcome [1] | outcome [2] | outcome [3] | outcome [4] | outcome [6] | outcome [7] | outcome [8] | outcome [9] | outcome [10] | outcome [11] | outcome [14] | outcome [15] | outcome [16] | outcome [20]
active: inhibition [5] 65% | activation [12] 18.1% | inhibition [13] 21.6% | activation [17] 198% | potentiation [18] 106% | potentiation [19] 328%

c1ccc(-c2nc(NCc3ccco3)c3ccccc3n2)cc1
active: inhibition [5] 87% | inhibition [13] 32.3%
inactive: outcome [1] | outcome [2] | outcome [3] | outcome [4] | outcome [6] | outcome [7] | outcome [8] | outcome [9] | outcome [10] | outcome [11] | outcome [12] | outcome [14] | outcome [15] | outcome [16] | outcome [17] | outcome [18] | outcome [19] | outcome [20]

CC(C1CC2CCC1C2)n1c(-c2cccs2)n[nH]c1=S (stereo unspecified)
inactive: outcome [1] | outcome [2] | outcome [3] | outcome [4] | outcome [6] | outcome [7] | outcome [8] | outcome [9] | outcome [10] | outcome [11] | outcome [12] | outcome [14] | outcome [15] | outcome [16] | outcome [17] | outcome [20]
active: inhibition [5] 54% | inhibition [13] 34% | potentiation [18] 48% | potentiation [19] 148%

COc1cc(NS(=O)(=O)c2ccc3ccccc3c2)c2ncccc2c1
inactive: outcome [1] | outcome [2] | outcome [3] | outcome [4] | outcome [6] | outcome [7] | outcome [8] | outcome [9] | outcome [10] | outcome [11] | outcome [12] | outcome [14] | outcome [15] | outcome [16] | outcome [17] | outcome [20]
active: inhibition [5] 70% | inhibition [13] 23.4% | potentiation [18] 47% | potentiation [19] 154%

CN(C)CC(CCC(CN(C)C)C(O)(c1ccccc1)c1ccccc1)C(O)(c1ccccc1)c1ccccc1 (stereo unspecified)
inactive: outcome [1] | outcome [2] | outcome [3] | outcome [4] | outcome [5] | outcome [6] | outcome [7] | outcome [8] | outcome [9] | outcome [10] | outcome [11] | outcome [12] | outcome [13] | outcome [14] | outcome [15] | outcome [16] | outcome [17] | outcome [18] | outcome [19] | outcome [20]

CCSC1=N/C(=C\c2ccc(OC)cc2)C(=O)N1
inactive: outcome [1] | outcome [2] | outcome [3] | outcome [4] | outcome [5] | outcome [6] | outcome [7] | outcome [9] | outcome [10] | outcome [11] | outcome [12] | outcome [13] | outcome [14] | outcome [15] | outcome [16]

CCCCn1c(SCC(=O)N2c3ccccc3Sc3ccccc32)nc2c1c(=O)n(C)c(=O)n2C
inactive: outcome [1] | outcome [2] | outcome [5] | outcome [6] | outcome [7] | outcome [9] | outcome [10] | outcome [11] | outcome [12] | outcome [13] | outcome [15] | outcome [16]
active: potentiation [3] 8% | potentiation [4] 97% | potentiation [14] 93.4%

CC(C)c1c(O)nc(SCCN(C)C)[nH]c1=O
active: potentiation [3] 13% | potentiation [4] 27% | potentiation [14] 57.7%
inactive: outcome [1] | outcome [2] | outcome [5] | outcome [6] | outcome [7] | outcome [9] | outcome [10] | outcome [11] | outcome [12] | outcome [13] | outcome [15] | outcome [16]

Cc1nc2c3cc(Cl)ccc3n(CCN3CCCCC3)c2s1
active: inhibition [5] 72% | inhibition [9] 39.5% | inhibition [13] 28.7%
inactive: outcome [1] | outcome [2] | outcome [3] | outcome [4] | outcome [6] | outcome [7] | outcome [8] | outcome [10] | outcome [11] | outcome [12] | outcome [14] | outcome [15] | outcome [16] | outcome [17] | outcome [18] | outcome [19] | outcome [20]

CC(=O)C1=C(S(=O)(=O)c2ccc(C)cc2)CS(=O)(=O)C1
active: inhibition [5] 74% | inhibition [6] 39% | inhibition [13] 12.2% | potentiation [19] 200%
inactive: outcome [1] | outcome [2] | outcome [3] | outcome [4] | outcome [7] | outcome [8] | outcome [9] | outcome [10] | outcome [11] | outcome [12] | outcome [14] | outcome [15] | outcome [16] | outcome [17] | outcome [18] | outcome [20]

Fc1ccccc1COc1ccccc1CNCc1ccncc1
inactive: outcome [1] | outcome [2] | outcome [3] | outcome [4] | outcome [6] | outcome [7] | outcome [8] | outcome [9] | outcome [10] | outcome [11] | outcome [12] | outcome [13] | outcome [14] | outcome [15] | outcome [16]
active: inhibition [5] 79%
